This is an account of results in PubChem BioAssay.

The source made the active and inactive calls.

Assay [1] is described as follows: A549 cell viability effects, profiling panel, calcein-AM fluorescence, 48 h, basal (AID 1162). Particulars: higher = more signal.
Assay [2] is described as follows: adipocyte viability effects, profiling panel, cell-based, 3T3-L1 adipocytes, calcein-AM fluorescence, 48 h, basal (AID 1163). As to conditions: 3T3-L1 adipocytes viability, higher = more signal.
Assay [3] can be described thus: HepG2 cell viability effects, profiling panel, calcein-AM fluorescence, 48 h, basal (AID 1164). As to conditions: higher = more signal.
Assay [4] is described as follows: MM1S cell viability effects, profiling panel, calcein-AM fluorescence, 48 h, basal (AID 1165).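 Note: viability of MM1S multiple myeloma cells under basal unstimulated conditions.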 As to conditions: higher = more signal.
Assay [5] is described as follows: basal RPMI8226 viability, no added stimulus, profiling panel, cell-based, calcein-AM fluorescence, 48 h, PK04 Diversity Set (AID 1166).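 Note: cells grown under basal conditions without added stimulus.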 Particulars: RPMI8226 myeloma viability, higher = more signal.
The nature of assay [6]: basal HepG2 mitochondrial membrane potential changes, profiling panel, cell-based, JC-1 fluorescence, 24 h, 100 nL compound (AID 1167). As to conditions: higher = more signal.
A short description of assay [7]: basal 3T3-L1 adipocyte mitochondrial potential changes, profiling panel, cell-based, JC-1 fluorescence, 3T3-L1 adipocytes, 24 h, 100 nL compound (AID 1168). As to conditions: JC-1 mitochondrial fluorescence, higher = more signal, called active from +8 up or from −8 down.
The nature of assay [8]: basal RPMI8226 mitochondrial membrane potential changes, profiling panel, cell-based, JC-1 fluorescence, 24 h, 100 nL compound (AID 1169). As to conditions: RPMI8226 myeloma, JC-1 mitochondrial potential fluorescence, higher = more signal.
A short description of assay [9]: basal MM1S mitochondrial membrane potential changes, profiling panel, cell-based, JC-1 fluorescence, 24 h, 100 nL compound (AID 1170). As to conditions: higher = more signal.
Assay [10] in a line: A549 lung cancer cell viability effects, profiling panel, resazurin fluorescence, 24 h, PK04 Diversity Set (AID 1171). Particulars: higher = more signal, called active from +8 up or from −8 down.
Note: test concentration not given here.

For the molecule `Cc1ccc([C@@H]2CC=C(C(=O)O)[C@H](c3ccccc3)N2S(=O)(=O)c2ccc(C)cc2)cc1`, the z-score is -0.612 in assay [1]; 0.557 in [2]; -0.825 in [3]; -0.251 in assay [4]; -2.2 in assay [5]; -0.957 in [6]. Also, the z-score in [7] was 0.289 (inactive); in assay [8] it was -0.373; in assay [9], 0.511; in [10], -0.997 (inactive).
`CC(C)[C@H]1NC(=O)[C@@]23C(=O)N[C@@H](Cc4ccccc4)C2[C@H](C)[C@@]2(C)O[C@H]2C3/C=C/C/C=C\CNC(=O)[C@H](C)NC1=O` (stereo not given in full): the z-score in assay [1] was 0.011; in assay [2], 0.657; in assay [3], -0.614; in [4], 0.434; in assay [5] it was -0.938; in [6], -0.458. Moreover, the z-score in [7] was -0.0933 (inactive); in assay [8] it was 0.279; in assay [9], 0.498; in [10] it was 0.0653 (inactive).
Turning to `CCCNC(=O)[C@@H]1c2ccccc2C(=O)N(C2CCCCC2)[C@H]1c1ccc(CO)cc1`, the z-score was 0.285 in [1]; -0.144 in [2]; 0.107 in assay [3]; -0.524 in assay [4]; 0.0117 in assay [5]; 2.29 in [6]. Moreover, the z-score is 0.00608 (inactive) in assay [7], -0.192 in [8], -0.401 in assay [9] and 1.58 (inactive) in [10].
Consider `C=CC[C@@]1(C(=O)NCC(O)CO)N=C(c2ccc(OCCCO)cc2)O[C@@H]1c1ccccc1CN=[N+]=[N-]` (stereo not given in full), for which the z-score in [1] is 2.22; in [2] it was 0.0076; in assay [3] it was 0.816; in assay [4], 0.92; in assay [5] it was 0.0295; in assay [6], 1.41. In addition, the z-score in assay [7] was 1.62 (inactive); in [8], -0.153; in assay [9], -0.873; in [10] it was 0.047 (inactive).
For the molecule `C=C(CCCC)C(=O)CC[C@@H](OC(=O)c1cccnc1)c1cccc(OCCO)c1`, the z-score is 1.17 in assay [1]; 0.977 in assay [2]; -0.865 in [3]; -3.38 in assay [4]; -2.93 in assay [5]; 0.558 in assay [6]. The z-score in assay [7] is 0.645 (inactive); in [8], -0.721; in assay [9] it was -1.68; in assay [10] it was 0.468 (inactive).
On to `COCCOC(=O)N1C(=O)[C@@]2(c3ccccc31)[C@H](C(=O)N1CCc3cc(OC)c(OC)cc3C1)[C@H]1C(=O)O[C@H](c3ccccc3)[C@H](c3ccccc3)N1[C@@H]2c1ccccc1OCCO`, for which the z-score in assay [1] is 1.57; in assay [2], 1.3; in [3] it was -0.478; in assay [4] it was -1.2; in assay [5] it was -0.222; in assay [6], 1.24. Besides, the z-score is 0.407 (inactive) in assay [7], -0.181 in assay [8], -0.238 in assay [9] and 0.725 (inactive) in [10].
`CCCC=C(CCC)[C@@H](NS(=O)(=O)c1ccc(C(F)(F)F)cc1)c1ccc(-c2ccccc2)cc1`: the z-score in [1] is -0.91; in assay [2] it was -0.988; in assay [3] it was -0.396; in assay [4], -0.5; in [5], -2.65; in assay [6] it was 0.285. Also, the z-score was 0.33 (inactive) in [7], 0.342 in assay [8], -1.15 in assay [9] and 2.3 (inactive) in assay [10].
As for `O=C1C2C=CC(C(O)C(c3ccccc3)c3ccccc3)N(Nc3ccc([N+](=O)[O-])cc3)C2C(=O)N1c1ccccc1` (stereo not given), the z-score in assay [1] is -0.727; in [2], -0.97; in assay [3], 0.585; in assay [4], -0.224; in assay [5], -0.986; in assay [6], 0.581. Besides, the z-score in assay [7] is -0.735 (inactive); in assay [8] it was 0.213; in assay [9], -1.44; in assay [10], 0.452 (inactive).
On to `CC(C)C[C@@H]1NC(=O)[C@H](CC(C)C)NC(=O)[C@@]23C(=O)N[C@@H](Cc4ccccc4)C2[C@H](C)[C@@]2(C)O[C@H]2C3/C=C/CC/C=C/CNC1=O` (stereo not given in full), for which the z-score is -0.422 in assay [1]; 1.31 in [2]; -0.766 in [3]; -1.66 in assay [4]; -2.04 in assay [5]; 2.33 in assay [6]. Besides, the z-score is -0.141 (inactive) in [7], -0.366 in [8], 0.19 in assay [9] and 1 (inactive) in assay [10].
`CCCC=C(CCC)[C@@H](NC(=O)c1ccccc1)c1ccccc1`: the z-score is -0.956 in assay [1]; -0.551 in [2]; 0.46 in assay [3]; -0.0621 in assay [4]; -0.246 in assay [5]; -3.04 in [6]. The z-score was 0.177 (inactive) in [7], -0.017 in [8], -1.49 in assay [9] and 0.215 (inactive) in assay [10].
With `COCCOC(=O)N1C(=O)[C@@]2(c3cc(C#CC4=CCCCC4)ccc31)[C@H](C(=O)NC[C@H](O)c1ccccc1)[C@H]1C(=O)O[C@H](c3ccccc3)[C@H](c3ccccc3)N1[C@@H]2c1ccccc1OCCO`, the z-score was -1.03 in assay [1]; -0.383 in assay [2]; -3.29 in [3]; -3.21 in [4]; -4.04 in assay [5]; -1.46 in assay [6]. In addition, the z-score was 2.6 (inactive) in assay [7], -0.804 in [8], -1.67 in assay [9] and -1.43 (inactive) in [10].
